Test results taken from PubChem BioAssay (EPA / NIEHS).
Records with an inconclusive call do not appear. Activity calls are given as the source filed them. Rule for the calls: active = hit-call score of the fitted dose curve at least 0.9, where 1 is the maximum; inconclusive = response in the unintended direction; inactive = score below 0.9.

Assays:
[1] = TOX21_p53_BLA_p2_viability: Viability Assessment in the Tox21 HCT-116 p53 Agonism Beta-lactamase Assay, Phase 2 (AID 2283591);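 note: compound exposure lasted 16 h at 37 °C; actives lower the ATP signal meaning cytotoxicity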
Method in brief: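 HCT116 p53-bla cells, 4000/well, dosed after 5 h plating (217-fold dilution of DMSO stocks) and incubated 16 h at 37C. Viability taken as cellular ATP by CellTiter-Glo luminescence after 30 min RT; signal loss marks cytotoxicity.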

[2] = molecular target: Cellular tumor antigen p53 (Homo sapiens) (UniProt P04637); test: TOX21_p53_BLA_p2_ratio: Tox21 HCT-116 p53 Agonism Beta-lactamase Assay, Ratio, Phase 2 (AID 2283592)
Cellular tumor antigen p53 (Homo sapiens), sequence (P04637 whole entry, looked up): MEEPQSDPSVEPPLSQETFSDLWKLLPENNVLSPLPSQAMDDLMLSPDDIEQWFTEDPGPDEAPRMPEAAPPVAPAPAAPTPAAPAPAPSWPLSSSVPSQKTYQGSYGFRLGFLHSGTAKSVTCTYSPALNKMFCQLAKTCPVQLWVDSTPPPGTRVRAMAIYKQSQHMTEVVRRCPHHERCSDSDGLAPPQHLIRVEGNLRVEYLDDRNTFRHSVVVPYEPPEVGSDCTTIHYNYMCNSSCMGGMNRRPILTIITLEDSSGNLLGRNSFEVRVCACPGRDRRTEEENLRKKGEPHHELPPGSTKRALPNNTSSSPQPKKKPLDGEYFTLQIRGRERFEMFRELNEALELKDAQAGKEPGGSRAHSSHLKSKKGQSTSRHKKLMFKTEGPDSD
Method in brief: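 HCT-116 cells with p53-responsive beta-lactamase reporter, 4000 cells/well, preincubated 5 h, then compound in DMSO (217-fold dilution) for 16 h at 37C. CCF4-AM substrate 2 h at room temperature; 460/530 nm emission ratio fitted upward versus DMSO.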

[3] = TOX21_p53_BLA_p3_viability: Viability Assessment in the Tox21 HCT-116 p53 Agonism Beta-lactamase Assay, Phase 3 (AID 2283593);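 note: cells exposed to compound for 16 h before reading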
Method in brief: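 HCT116 cells, 4000/well, dosed 5 h after plating by pin transfer (217-fold dilution from DMSO stock) and incubated 16 h at 37C, 5% CO2. Viability read as ATP luminescence with CellTiter-Glo after 30 min at room temperature.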

[4] = molecular target: Cellular tumor antigen p53 (Homo sapiens) (UniProt P04637); test: TOX21_p53_BLA_p3_ratio: Tox21 HCT-116 p53 Agonism Beta-lactamase Assay, Ratio, Phase 3 (AID 2283596)
Method in brief: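 HCT116 p53-bla cells (4000/well) given compound in DMSO (217-fold dilution) after 5 h, incubated 16 h at 37C. CCF4-AM substrate 2 h at room temperature; 460/530 nm emission ratio, gain fitted against DMSO.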

[5] = TOX21_p53_BLA_p4_viability: Viability Assessment in the Tox21 HCT-116 p53 Agonism Beta-lactamase Assay, Phase 4 (AID 2283597);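 note: hits lower the luminescence signal meaning cytotoxicity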
Method in brief: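 HCT-116 p53-bla cells, 4000/well, dosed after 5 h attachment and incubated 16 h at 37 °C, 5% CO2. Viability from CellTiter-Glo ATP luminescence after 30 min at room temperature, taken after the beta-lactamase read; loss of signal indicates cytotoxicity.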

[6] = molecular target: Cellular tumor antigen p53 (Homo sapiens) (UniProt P04637); test: TOX21_p53_BLA_p5_ratio: Tox21 HCT-116 p53 Agonism Beta-lactamase Assay, Ratio, Phase 5 (AID 2283599)
Method in brief: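 HCT-116 p53-bla cells (4000/well) plated 5 h, dosed with compound (217-fold DMSO dilution) for 16 h at 37 C; CCF4-AM substrate 2 h at room temperature. Activity is the 460/530 nm emission ratio (405 nm excitation), fitted in gain-of-signal direction versus DMSO.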

[7] = molecular target: Cellular tumor antigen p53 (Homo sapiens) (UniProt P04637); test: TOX21_p53_BLA_p4_ratio: Tox21 HCT-116 p53 Agonism Beta-lactamase Assay, Ratio, Phase 4 (AID 2283601)
Method in brief: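 HCT-116 p53 beta-lactamase reporter cells (4000/well) preincubated 5 h, then compound (217-fold dilution of DMSO stock) for 16 h at 37C. CCF4-AM substrate added 2 h at room temperature; 460/530 nm emission ratio fitted upward versus DMSO.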

SMILES | AC50 [1] | outcome [2] | AC50 [3] | AC50 [4] | AC50 [5] | AC50 [6] | outcome [7] | outcome [1] | AC50 [2] | outcome [3] | outcome [5] | AC50 [7] | outcome [4] | outcome [6]
CO[C@H]1C[C@H](O[C@H]2[C@H](C)O[C@@H](O[C@@H]3/C(C)=C/C[C@@H]4C[C@@H](C[C@]5(C=C[C@H](C)[C@@H](C6CCCCC6)O5)O4)OC(=O)[C@@H]4C=C(C)[C@@H](O)[C@H]5OC/C(=C\C=C\[C@@H]3C)[C@]54O)C[C@@H]2OC)O[C@@H](C)[C@@H]1O | 5.93 µM (active) | inactive | 9.45 µM (active) | 15.8 µM (active) | 5.07 µM (active) | 7.81 µM (active) | inactive |  |  |  |  |  |  | 
O=[N+]([O-])c1ccc(Oc2ccc(N=C=S)cc2)cc1 |  |  |  | 8.52 µM (active) |  | 10.8 µM (active) |  | inactive | 12.9 µM (active) | inactive | inactive | 13.4 µM (active) |  | 
O=S(=O)(c1ccccc1)c1ccc(Cl)cc1 |  | inactive |  |  |  |  | inactive | inactive |  | inactive | inactive |  | inactive | inactive
Cc1ccc(O)c(C(=O)c2ccccc2)c1 |  | inactive |  |  |  |  | inactive | inactive |  | inactive | inactive |  | inactive | inactive
